# High-throughput results: PubChem, Sanford-Burnham Center for Chemical Genomics
# CYP2C9 activ – CYP2C9 (human) activation; P11712; 96,000 tested, 1.4% active; recombinant CYP2C9, luciferin-H conversion, luminescence; stronger effect = higher value; factor 1 = untreated enzyme, 0 = blocked; activation factor at 5 µM; AID 1024;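 active = activation factor of 2 or more for CYP2C9 at a 5 µM dose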;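 note: 0 = sulfaphenazole-blocked wells and 1 = vehicle-only wells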
# CYP2C19 inhib – inhibitors of human CYP2C19 | P33261 | CYP2C19 Supersomes, luciferin-H EGE luminescence, 30 min | inhibition, % at 5 µM | 96,000 tested, 21% active | AID 778;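 active = CYP2C19 inhibition above a set limit at 5 µM in the primary screen, cut at about 50% in these data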;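 note: plate controls were negative control wells for no effect and 2.5 mM tranylcypromine positive control for full effect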
# Target sequence (P33261 whole entry, looked up): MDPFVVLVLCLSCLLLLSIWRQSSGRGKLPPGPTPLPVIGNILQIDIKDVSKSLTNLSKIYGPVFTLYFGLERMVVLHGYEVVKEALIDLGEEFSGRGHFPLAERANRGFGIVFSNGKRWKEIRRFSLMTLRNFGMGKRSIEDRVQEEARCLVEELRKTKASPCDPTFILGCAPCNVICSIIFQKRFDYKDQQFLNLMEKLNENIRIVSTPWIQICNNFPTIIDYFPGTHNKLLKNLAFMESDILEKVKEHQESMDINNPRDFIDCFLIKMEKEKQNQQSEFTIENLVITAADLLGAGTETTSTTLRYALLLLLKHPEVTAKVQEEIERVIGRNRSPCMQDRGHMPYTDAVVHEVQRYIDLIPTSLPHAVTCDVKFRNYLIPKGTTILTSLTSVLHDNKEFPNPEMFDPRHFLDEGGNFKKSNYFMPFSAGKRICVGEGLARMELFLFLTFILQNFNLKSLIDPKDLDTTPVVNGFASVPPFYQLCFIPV
# CYP2C9 inhib – inhibitors of human CYP2C9. P11712. CYP2C9 Supersomes, luciferin-H conversion, luminescence. inhibition, % at 5 µM. 96,000 tested, 20% active. AID 777;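 active = blocking of liver enzyme CYP2C9 beyond about 50% at 5 µM, limit read from the data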
# PLAP act – activators of human placental alkaline phosphatase; AID 696; P05187; 96,000 tested, 1.2% active; activation fold at 20 µM; purified PLAP enzyme, luminescent substrate read-out; stronger effect = higher value; in the data active = activation fold above about 2
# CYP2C19 activ – cytochrome P450 2C19 (human) activation. P33261. recombinant CYP2C19, luciferin-H EGE luminescence; stronger effect = higher value; 0 = fully inhibited enzyme, 1 = untreated enzyme. activation factor at 5 µM. 96,000 tested, under 10 active. AID 1025;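 active = activation factor of at least 2 at 5 µM in the primary screen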;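 note: 0 = wells with 2.5 mM tranylcypromine and 1 = vehicle-only wells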
# The depositor's hits bear a star. The list is not random: actives were taken first. Their share in the collection is about 31%.
SMILES,CYP2C9 activ,CYP2C19 inhib,CYP2C9 inhib,PLAP act,CYP2C19 activ
CCc1ccc(NC(=O)CSc2nnc(Cc3cccn3C)n2-c2ccc(OC)cc2)cc1,0.1,52*,85*,1.4,0.5
CCOC(=O)C1=C(Cc2ccc(C)cc2)C(=O)c2ccccc2C1=O,0.4,74*,61*,0.8,0.3
O=C(Nc1ccccc1)OCc1cc(-c2ccccc2Cl)on1,1,4,0,1.1,1
O=C(Nc1sccc1C(=O)NCc1ccco1)c1cccnc1,0.1,24,90*,1.4,0.8
CCNc1nc(OC)nc(SCC(N)=O)n1,1.2,-10,-24,0.9,1.1
COc1ccc(NC(=O)CN2CCN(CC(=O)Nc3ccccc3Cl)CC2)c(OC)c1,0.3,98*,74*,1.2,0
CCOC(=O)N1CCN(c2ccc(O)cc2)CC1,1,-5,-4,0.8,1
O=c1ccccn1Cc1c(F)cccc1Cl,0.8,50*,23,0.8,0.5
CN(C=O)CP(=O)(O)CN1CCCCC1,1.2,-19,-20,0.9,1.2
CC1(C)SC(=S)N(/N=C/c2ccccc2)C1N(O)C(=O)Nc1ccc([N+](=O)[O-])cc1 (stereo unspecified),1,-10,1,1,1.1
CS(=O)(=O)Nc1ccc(Br)cc1C(=O)c1ccccc1,0.1,92*,88*,1.6,0.1
COc1ccccc1S(=O)(=O)Cc1ccc(C(=O)N2CCN(c3cccc(Cl)c3)CC2)o1,0.6,53*,37,1.7,0.5
CC(C)C(NS(=O)(=O)c1cccs1)C(=O)N1CCc2ccccc2C1 (stereo unspecified),0.6,79*,43,1.1,0.2
O=C(c1ccc2c(=O)n3c(nc2c1)CCCCC3)N1CCN(C(c2ccccc2)c2ccccc2)CC1,0.4,53*,62*,1.6,0.5
Cc1nc(-c2cccc(S(=O)(=O)N3CCCCCC3)c2)cs1,0.3,95*,66*,1.3,0.1
CC(C)CC(NC(=O)C(NC(=O)OC(C)(C)C)C(C)C)C(=O)N1CCCC1C(N)=O (stereo unspecified),1,-1,3,1,1
CS(=O)(=O)N(CC(=O)N1CCc2ccccc2C1)Cc1ccc(Cl)cc1,0.2,88*,85*,1.7,0.1
C[N+](C)(C)C/C=C1/COCO1,1,2,3,1,1
c1ccc(-n2cnc3cc(NCc4ccccn4)ccc32)cc1,0.3,85*,74*,1.3,0.2
CCc1ccc(N(CC(=O)NC2CCCCC2)S(=O)(=O)c2c(C)noc2C)cc1,1,2,2,0.9,1
CC(=O)Nc1ccccc1-c1nc2ccccc2nc1OCC(=O)c1ccc2ccccc2c1,0.3,20,68*,1.4,0.8
Cc1c(C(=O)Nc2ccc(C(=O)O)cc2)cnn1C,1,-6,0,1,1.1
COCCN(C(=O)C(C)C)c1nnc(-c2cccc(C)c2)s1,0.4,49,61*,1.6,0.5
O=[N+]([O-])c1cc(S(=O)(=O)Nc2ccccc2)ccc1-n1nnc2ccccc21,0.3,51*,72*,1.1,0.5
CC(OC(=O)C(NC(=O)c1ccco1)C(C)C)C(=O)Nc1ncc(Cl)cc1Cl (stereo unspecified),0.9,32,6,1.1,0.7
SMILES,CYP2C9 activ,CYP2C19 inhib,CYP2C9 inhib,PLAP act,CYP2C19 activ
Nc1nc2n(n1)C(c1ccccc1Cl)CC(c1ccc(F)cc1)N2 (stereo unspecified),0.8,73*,17,1.5,0.3
COc1ccc(N(C(=O)c2ccco2)S(=O)(=O)c2ccccc2)cc1,0.1,87*,92*,1,0.1
Cc1ccc(S(=O)(=O)Cc2ccc(C(=O)N3CCN(c4ccccn4)CC3)o2)cc1,0.3,11,70*,1,0.9
Cc1ccc(C(=O)Nc2ccc(CC(=O)O)cc2)o1,1,8,0,1,0.9
CCSc1nnc(NC(=O)C2CCCN(S(=O)(=O)c3cnc[nH]3)C2)s1 (stereo unspecified),0.3,25,74*,1,0.8
CCCCC(=O)Nc1nc(C)c(-c2csc(Nc3ccccc3OC)n2)s1,0.6,10,41,0.9,0.9
CCC(C)NC(=O)C1(C)CCC(=O)N1Cc1ccccc1OC (stereo unspecified),1.2,1,-23,1.3,1
Cc1ccc2c(N)c(C#N)sc2n1,0.9,19,12,0.9,0.8
Cc1cc(C)c2c(CC(=O)NCc3ccco3)coc2c1,1.6,89*,-58,0.8,0.1
COc1ccc(N2C(=O)CC(N3CCN(S(=O)(=O)c4c(F)cccc4F)CC3)C2=O)cc1OC (stereo unspecified),1.2,-14,-23,1.4,1.1
O=c1oc(-c2cccs2)nc2c1cnn2-c1ccccc1,0.9,-15,7,0.8,1.1
O=C(CSc1nnc(-c2cccs2)n1-c1cccc(Cl)c1)c1cccc2c1OCCO2,0.2,72*,85*,1.2,0.3
O=C(CN1CCN(C(=O)N2CCOCC2)CC1)Nc1ccc(Br)cc1,1,-19,-4,1.2,1.2
COc1ccc(C(=O)Cn2c(C(=O)/C=C/c3ccccc3)nc3ccccc32)cc1,0.9,-20,9,1.1,1.2
CC(c1cccs1)N(Cc1ccco1)C(=O)Nc1ccc(Cl)c(Cl)c1 (stereo unspecified),0,78*,97*,0.4,0.2
CCSC1=C(C#N)C(c2ccccc2Cl)CC(=O)N1 (stereo unspecified),0.8,30,18,0.9,0.7
CCOC(=O)CNC(=O)CNC(=O)Cn1ccc2ccccc2c1=O,1.1,-6,-7,1.2,1.1
COC(=O)C1=C(C)N=C2SC(C#N)=C(N)N2C1c1cccc(OC)c1 (stereo unspecified),0.1,96*,92*,1,0
Cc1nc(SCC(=O)N2CCc3ccccc32)n[nH]1,1.1,-7,-12,1.9,1.1
O=C(NCCCN1CCCC1=O)c1ccc(Cl)c(NS(=O)(=O)c2ccc(F)cc2)c1,0.8,-7,22,1.4,1.1
CN(Cc1ccccc1)C(=O)c1cccc(NC(=O)c2ccco2)c1,3.1*,38,-212,1,0.6
COCCn1c(SCC(=O)NCc2ccc3c(c2)OCO3)nnc1-c1c[nH]c2ccccc12,0.3,59*,69*,1.5,0.4
O=C(CSc1nnc2ccccn12)Nc1ccccc1C(=O)NC1CC1,1,-5,3,1,1.1
Fc1ccccc1N1CCN(Cc2nc(-c3ccccc3)no2)CC1,0.9,21,11,1,0.8
O=C1c2ccccc2C(=O)N1CNc1ccccc1,1,-4,3,1.2,1
O=C(NCc1cccnc1)c1cc(-c2cccs2)on1,0.8,17,20,1,0.8
Cc1ccc(C(=O)N/C(=C\c2cccs2)C(=O)NCc2ccncc2)cc1,1,9,0,0.9,0.9
